Here are results for eleven molecules from PubChem BioAssay AID652190 (Johns Hopkins Ion Channel Center, 2013).

Active and inactive are the calls of the source.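 The calls were made as follows: active = peak inhibition above 30% at some tested dose, together with a fitted dose response curve; inactive = no inhibition at all doses, or no curve obtained.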

The target in the assay is Inward rectifier potassium channel 2 (Mus musculus) (UniProt P35561). Nature of the assay: Kir2.1 channel inhibition, specificity check, SAR follow-up, selectivity assay for TASK1 inhibitor project, cell-based, FluxOR thallium flux, HEK293, CRC (AID 652190). The settings on record: Kir2.1-expressing cells; series mostly up to 30 µM.
Inward rectifier potassium channel 2 (Mus musculus), sequence (P35561 whole entry, looked up): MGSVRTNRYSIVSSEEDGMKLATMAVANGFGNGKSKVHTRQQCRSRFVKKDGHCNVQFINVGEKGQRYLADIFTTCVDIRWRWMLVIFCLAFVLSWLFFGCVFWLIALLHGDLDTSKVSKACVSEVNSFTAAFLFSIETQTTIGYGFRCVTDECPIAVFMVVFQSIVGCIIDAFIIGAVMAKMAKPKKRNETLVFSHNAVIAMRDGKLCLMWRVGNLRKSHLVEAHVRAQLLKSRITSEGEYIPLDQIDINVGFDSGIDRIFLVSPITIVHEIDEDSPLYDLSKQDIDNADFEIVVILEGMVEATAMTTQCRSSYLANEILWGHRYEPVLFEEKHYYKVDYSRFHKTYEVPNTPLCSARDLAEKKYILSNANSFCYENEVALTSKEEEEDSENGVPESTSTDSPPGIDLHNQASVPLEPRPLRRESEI
Take `COc1cnccc1C(=O)Nc1cccc(NC(=O)c2cccc(C)c2)c1`: the call was inactive.
Next, `COc1c(F)cccc1C(=O)Nc1cccc(NC(=O)c2cccc(C)c2)c1`: “inactive”; `COc1ccccc1C(=O)Nc1cc(NC(=O)c2ccccc2C(C)C)ccc1F`: “inactive”; `COc1ccc(CC(=O)NCc2ccccc2-c2ccccc2C(=O)NCc2ccc(F)cc2F)cc1`: “inactive”.
For the molecule `CC(C)Oc1ccccc1C(=O)Nc1cccc(NC(=O)c2ccccc2OC(F)(F)F)c1`, the outcome was inactive.
Turning to `Cc1cccc(C(=O)Nc2cccc(NC(=O)c3cccc(F)c3)c2)c1`, the molecule was called inactive.
Next, `CC(C)c1ccccc1C(=O)Nc1cccc(NC(=O)c2ccccc2OC(F)(F)F)c1`: “inactive”; `COc1ccccc1C(=O)Nc1cccc(NC(=O)c2cccc3ccccc23)c1`: “inactive”.
For the molecule `COc1ccc(F)cc1C(=O)Nc1cccc(NC(=O)c2cccc(C)c2)c1`, the result was inactive.
For the molecule `COc1ccccc1C(=O)Nc1cc(NC(=O)c2cccc(C)c2)ccc1F`, the result was inactive.
With `CCCC(=O)C1CCN(c2ncnc3c2CN(C(=O)c2ccc(-c4ccccc4)cc2)CC3)CC1`, the molecule was called inactive.
